The results in this text go back to PubChem BioAssay AID803 (The Scripps Research Institute Molecular Screening Center, 2007).

Hit rate of the full screen: of about 140,000 compounds, about 680 (0.49%) were called active. The entries come from a sample that favours actives as a whole. Values without a mark were called inactive. No stated cut-off is given here; in the data, active means activation above about 5% (passing the limit was not always enough); inactive means the rest.

For this experiment, the target named is Galanin receptor type 2 (Homo sapiens) (UniProt O43603). The experiment can be described thus: human galanin receptor 2 activators – cell-based, primary screen (AID 803).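 Further: 0% = vehicle buffer wells and 100% = reference agonist at full effect.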 Conditions: GALR2-expressing cells, agonist activation read-out; at 5.6 µM; active compounds read high.
Galanin receptor type 2 (Homo sapiens), sequence (O43603 whole entry, looked up): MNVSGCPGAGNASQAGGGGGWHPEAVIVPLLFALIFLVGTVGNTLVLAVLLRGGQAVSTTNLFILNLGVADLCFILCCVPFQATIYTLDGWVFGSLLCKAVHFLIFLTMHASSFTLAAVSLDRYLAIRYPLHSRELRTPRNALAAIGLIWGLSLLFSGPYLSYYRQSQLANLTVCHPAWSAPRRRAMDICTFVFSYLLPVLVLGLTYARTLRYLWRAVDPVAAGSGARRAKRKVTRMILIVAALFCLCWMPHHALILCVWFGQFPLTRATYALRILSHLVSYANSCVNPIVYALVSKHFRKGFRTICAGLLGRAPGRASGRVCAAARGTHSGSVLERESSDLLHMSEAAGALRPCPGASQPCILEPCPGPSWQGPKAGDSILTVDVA
With `CN(C)CCCn1c(N)c(C#N)c2nc(C#N)c(C#N)nc21`, the activation was 5.27%.

For `CCn1c(SCc2ccc(C)cc2)nnc1-c1nn(-c2ccccc2)ccc1=O`, the activation was -0.25%.

As to `CCN(c1ccccc1)S(=O)(=O)c1ccc(C(=O)Nc2nccs2)cc1`, the activation is -3.23%.

Turning to `CCC(C)C(=O)Nc1cc([N+](=O)[O-])ccc1Cl` (centres undefined), the activation was -0.24%.

`CC(C)Cn1c(N)c(C(=O)NCc2cccs2)c2nc3ccccc3nc21`: the activation is 29.6% (active).

As to `O=C1N/C(=C/c2cccn2-c2ccccc2)C(=O)N1c1cccc(Cl)c1`, the activation is 6.96% (active).

In the case of `Cc1cc2c(C)nc(N/N=C/c3ccccc3)nc2o1`, the activation is 0.45%.

For the molecule `COc1ccccc1N1N=C(c2cccs2)CC1c1ccccc1` (centres undefined), the activation was 13.1% (active).

Take `C=CCN(CC=C)S(=O)(=O)c1ccc(C(=O)Nc2sc3c(c2C(N)=O)CCCCC3)cc1`: the activation is -0.72%.

`COc1cc(SC#N)ccc1N=Cc1c(C)[nH]n(-c2ccc(C)cc2)c1=O`: the activation was 17.6% (active).

For the molecule `CCOc1ccc(Br)cc1CSC(=N)N`, the activation is -1.41%.

On to `CCNc1nc(NC(C)C)nc(N2CC(=O)N(CC(=O)OCC)C2=N)n1`, for which the activation was 0.96%.

With `CCc1ccc(Oc2coc3cc(OC(=O)c4cc5ccccc5oc4=O)ccc3c2=O)cc1`, the activation was 0.76%.

Turning to `O=C(Nc1cccc(Cl)c1)Nc1ccccc1NS(=O)(=O)c1cccs1`, the activation was -0.87%.

In the case of `Cc1[nH]c2ccccc2c1/C=N\NC(=O)Cn1nnc(-c2ccccc2)n1`, the activation was 5.32% (active).

Take `COc1ccc(C(=O)Nc2ncc3c(n2)-c2ccccc2CC3)cc1`: the activation was -1.58%.

With `CC(=O)N(Cc1cccs1)C1CCOC(C)(C)C1` (centres undefined), the activation was 36.2% (active).

`CCO/N=C(/C)c1c(O)cc(-c2ccccc2)n(-c2ccccc2)c1=O`: the activation was 0.26%.

In the case of `FC(F)(F)c1cc(-c2cccs2)nc(NCc2ccco2)n1`, the activation was -1.85%.

For the molecule `CCC1C(=O)c2ccccc2N(C)C1=O` (centres undefined), the activation is -2.42%.

For the molecule `CCc1nnc(NC(=O)C2CC(=O)N(c3ccc4c(c3)OCCO4)C2)s1` (centres undefined), the activation was 0.1%.

As for `O=C(Nc1ccc(S(=O)(=O)N2CCc3ccccc3C2)cc1)c1ccccc1`, the activation was -2.86%.

On to `Cc1cc(C)nc(NC(=O)C(C)N2C(=O)c3ccccc3C2=O)n1` (centres undefined), for which the activation is -2.31%.

Regarding `O=C(Cn1nnc(-c2ccccc2)n1)N/N=C/c1ccc(-c2ccc(Cl)cc2)o1`, the activation was -0.89%.

For `Cc1ccc(-c2cn3cc([N+](=O)[O-])ccc3n2)cc1`, the activation is -1.19%.

Turning to `O=c1cc(CO)oc(C(Nc2cccc([N+](=O)[O-])c2)c2ccccn2)c1O` (centres undefined), the activation was 0.7%.

As for `Cc1ccc(NC(=S)NCCN2CCOCC2)cc1`, the activation was -2.96%.

Take `CCc1cc(C(=O)OC)c(NC(=O)CC2Sc3ccc(C(F)(F)F)cc3NC2=O)s1` (centres undefined): the activation is 1.46%.

Regarding `O=C(N/N=C/c1ccc(O)cc1)/C(=C/c1ccc([N+](=O)[O-])cc1)NC(=O)c1ccccc1`, the activation was -1.29%.

In the case of `Cc1ccc(C(=O)Nc2ccc(C)c(S(=O)(=O)N(C)C)c2)s1`, the activation is 0.14%.

Consider `CC(=O)c1ccc(NC(=O)Nc2ccc([N+](=O)[O-])cc2C)cc1`, for which the activation is -1.71%.

Consider `CCOC(=O)Cc1csc(NC(NC(=O)OCC)(C(F)(F)F)C(F)(F)F)n1`, for which the activation was -2.02%.

Consider `CCC(C)NC(=O)c1c(N)n(/N=C/c2cccs2)c2nc3ccccc3nc12` (centres undefined), for which the activation was -0.44%.

In the case of `Cc1ccc(-c2cc(N)on2)cc1`, the activation is -1.6%.

Consider `CCC(C)NC(=O)c1ccc(N2CCC3(CC2)OCCO3)c([N+](=O)[O-])c1` (centres undefined), for which the activation is 1.63%.

Take `O=C(O)c1ccc(NC(=O)c2cccs2)cc1`: the activation is -3%.

With `CC(C)(C)c1ccc(C(=O)NCCn2c(N)c(C#N)c3nc4ccccc4nc32)cc1`, the activation is 6.59% (active).

On to `COc1cccc(/C=N/NC(=O)CNC(=O)c2ccc(S(=O)(=O)N3CCOCC3)cc2)c1OC`, for which the activation is -1.42%.

For `CN(C(=O)CSc1nnc(-c2n[nH]c3ccccc23)o1)c1ccccc1`, the activation is 0.05%.

On to `O=C1COc2ccc(NC(=O)N3CCN(c4ccc(F)cc4)CC3)cc2N1`, for which the activation was 12.7% (active).

Take `CCCCOc1ccc(C(=O)NCc2ccncc2)cc1`: the activation was -0.14%.

On to `O=C(Nc1ccccc1F)c1ccccc1-c1ccc(C(F)(F)F)cc1`, for which the activation was -0.53%.

With `O=C(Cn1nnc(-c2ccccc2)n1)NCc1ccccc1`, the activation is -0.65%.

In the case of `CSc1nc(-c2ccccc2)nc(C(Cl)Cl)n1`, the activation was 8.01% (active).

As to `O=C(NN1C(=O)C2C3C=CC(C3)C2C1=O)c1ccco1` (centres undefined), the activation is -0.17%.

Take `Fc1ccc(N2N=C(c3cccs3)CC2c2ccco2)c(F)c1` (centres undefined): the activation was 10.4%.

With `O=C(Nc1cccc(NC(=O)N2CCN(c3ccccc3)CC2)c1)N1CCN(c2ccccc2)CC1`, the activation is -2.65%.

In the case of `Cc1cc[n+](-c2[nH]c(=O)sc2/C=N/NC(=O)c2ccccc2[O-])cc1C`, the activation was 1.06%.

As to `CC(=O)NNC1=Nc2ccccc2N(C)C(C)C1` (centres undefined), the activation was -1.09%.

Regarding `O=C(O)c1cccc(N2C(=O)Nc3ccccc3N2O)c1`, the activation was -0.65%.

For the molecule `CCN(C(=O)CSc1ncn[nH]1)c1cccc2ccccc12`, the activation was 144% (active).

For `NNC(=O)c1ccc(Cl)cc1Cl`, the activation is 0.25%.

Consider `COc1cc(NS(=O)(=O)c2ccc(N=Cc3c(C)[nH]n(-c4ccccc4)c3=O)cc2)nc(OC)n1`, for which the activation was -4.11%.

`CCCCOc1ccc(C(=O)NN2CCN(C)CC2)cc1`: the activation was 0.08%.

Consider `C=CCN(CC=C)S(=O)(=O)c1ccc(C(=O)Nc2nc3c(s2)CCc2ccccc2-3)cc1`, for which the activation was 9.18% (active).

As for `CCOC(=O)Cc1csc(NC(=O)C(C)(C)C)n1`, the activation was 6.79% (active).

Turning to `N=C(N)SCc1cccc2ccccc12`, the activation was -1.3%.

Take `CCOC(=O)c1oc2c(CN3CCN(C)CC3)c(O)ccc2c(=O)c1-c1ccc(Br)cc1`: the activation was -1.12%.

Consider `Cn1nccc1CNC(=O)c1ccnn1C`, for which the activation is -2.14%.

Regarding `COc1cc(/C=N/n2c(C)n[nH]c2=S)ccc1OCc1ccccc1`, the activation is 1.11%.

In the case of `CSc1ccc(/C=C/C(=O)NC23CC4CC(CC(C4)C2)C3)cc1`, the activation was -1.84%.

As to `Cc1nn(-c2ccccc2)c(NC(=O)c2cccs2)c(-c2ccc(Cl)cc2)c1=O`, the activation is -0.28%.

In the case of `CCOC(=O)CSc1nc2sc3c(c2c(=O)[nH]1)CC(C)(C)OC3`, the activation was -2.5%.

`COc1ccc(C2=NN(C(=O)c3cccnc3)C(c3ccccc3)C2)cc1` (centres undefined): the activation was -0.17%.

Consider `Cn1ncc2c(NNC(=O)Cc3cccc4ccccc34)ncnc21`, for which the activation was 0.28%.

On to `COc1cc(CN2CC(C)CC(C)C2)cc([N+](=O)[O-])c1O` (centres undefined), for which the activation is 0.36%.

Turning to `Cc1cccn2c(=O)c3cc(C(=O)N4COCC4(C)C)n(C)c3nc12`, the activation was 0.31%.

As to `CNC(=S)N/N=C/c1ccc(OCc2ccccc2)c(Br)c1`, the activation is 7.44% (active).

Regarding `OC(COCC1COc2ccccc2O1)CN1CCN(c2ccc(F)cc2)CC1` (centres undefined), the activation was -0.37%.

With `Cc1cccc(OCC(O)Cn2c(=N)n(CCN3CCOCC3)c3ccccc32)c1` (centres undefined), the activation is -1.56%.

For the molecule `O=C(NCC1CCCO1)/C(=C/c1ccc(Cl)cc1)NC(=O)c1ccccc1` (centres undefined), the activation is -1.2%.

Consider `Cc1ccsc1C(C(=O)NC1CCCCC1)N(C(=O)Cc1cccs1)C1CC1` (centres undefined), for which the activation was 0.48%.

Consider `CCCCCOc1ccc(CSC2=NCCN2)cc1[N+](=O)[O-]`, for which the activation was 0.31%.

As to `CC(=O)CCC(=O)c1ccc2ccccc2c1`, the activation is -2.23%.

In the case of `N=c1n(CCc2ccccc2)c2ccccc2n1Cc1ccccc1F`, the activation was -1.04%.

For the molecule `Cc1cc(C(=O)N/N=C/c2ccc(O)c([N+](=O)[O-])c2)c(C)n1-c1ccc(F)cc1`, the activation is 1.21%.

As for `COc1ccccc1C1CC(=O)n2c(nc(-c3ccccc3)c2-c2ccccc2)S1` (centres undefined), the activation was -1.18%.

In the case of `COC(=O)c1ccc(NC(=O)Nc2ccc(C)cc2)cc1`, the activation is -1.78%.

For `COc1ccc(C2CC(c3cccs3)=NN2C(=O)COC(=O)c2cc3ccccc3cc2O)cc1OC` (centres undefined), the activation was 0.22%.

As to `COC(=O)CNC(=O)c1ccccc1[N+](=O)[O-]`, the activation is -2.69%.

Regarding `CC(=O)NC(Cc1ccccc1)C(=O)NC1CCN(c2ncccc2[N+](=O)[O-])CC1` (centres undefined), the activation was -0.16%.

In the case of `CCOc1ccc(C(=O)Nc2cc(OC)ccc2OC)cc1`, the activation is -2.67%.

In the case of `CCOC(=O)Cn1c(SC)nc2sc3c(c2c1=O)CC(C)(C)OC3`, the activation was -1.18%.

On to `CCC(c1nnnn1C1CCCC1)N(Cc1cccs1)Cc1cc2cccc(C)c2[nH]c1=O` (centres undefined), for which the activation is -1.09%.

Take `O=[N+]([O-])c1ccccc1SNc1ccccn1`: the activation is 10.3% (active).

For `CCc1ccc(-c2cc(C(=O)NN3CCN(C)CC3)c3ccccc3n2)cc1`, the activation was 0.42%.

As to `O=C(Nc1ccccc1)/C(=C/c1ccc([N+](=O)[O-])cc1)NC(=O)c1ccccc1`, the activation is 5.48% (active).

In the case of `COc1ccc(Nc2cc(C)nc(-n3nc(C)cc3C)n2)cc1`, the activation is 0.3%.

As for `N#Cc1c(N)n(CCOC(=O)c2ccc(Cl)cc2)c2nc3ccccc3nc12`, the activation is 7.76% (active).

In the case of `O=C(CSc1ncn[nH]1)Nc1ccnc2ccccc12`, the activation was -2.63%.

Regarding `COc1cc(NC(=S)NNC(=O)CC(C)C)c(OC)cc1Cl`, the activation was -0.97%.

Turning to `COc1ccc(C(C[N+](=O)[O-])n2nc(C)cc2C)cc1` (centres undefined), the activation was 5.52% (active).

For the molecule `O=C(CSc1ncnc2scc(-c3ccccc3)c12)NCc1ccc2c(c1)OCO2`, the activation is -1.28%.

For `COCCN(CCOC)S(=O)(=O)c1ccc(C(=O)Nc2nc3c(s2)CCc2ccccc2-3)cc1`, the activation is 12.8% (active).
